FMDV inh = High Throughput Screening for Foot and Mouth Disease Virus Antivirals. actives 1.2% (n = 410,000). FMDV antiviral cell-based qHTS. Potency, µM (titrated, usually from 57.9 µM), actives largely listed as inhibitors. AID 1159524, 2015; calls by dose curve; tested in HEK293T cells; further: read-out not given here; nearly all actives have a fitted effect of over 45% in size
MARV entry inh = qHTS for inhibitors of binding or entry into cells for Marburg Virus | actives 1.8% (n = 300,000) | AID 540276, 2011 | Potency, µM (series often up to 37.8 µM), hits mostly inhibitors | Marburg virus pseudotyped entry inhibition, cell reporter; calls by dose curve; tested in HEK293 cells
LASV entry inh = qHTS for Inhibitors of binding or entry into cells for Lassa Virus; Lassa virus pseudotype entry inhibition, cell reporter; actives 1.2% (n = 300,000); Potency, µM (top dose mostly 37.9 µM), usual class: inhibitors; calls by dose curve; tested in HEK293 cells; further: nearly all actives have a fitted effect of over 50% in size
HCMV antiviral = qHTS Assay for inhibitors of the human cytomegalovirus (HCMV) | HFF cells, HCMV-luciferase reporter, 72 h; hits give low values | activity change, negative = inhibition, % at 57.5 µM | actives 4.5% (n = 410,000); in the data active means activity change below about -60%; inconclusive means no clear call, values can overlap the other calls; inactive means above about -39%
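Inhibition of viral replication was scored as loss of reporter luminescence in HFFs infected with HCMV-luciferase (MOI 1 PFU/cell) for 72 h; compounds tested at 2 doses, normalized to buffer and Salinomycin controls.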
Of the large screens only hits and unclear results are named; the others gave an inactive call. Only some compounds are listed: those with a hit (about 6.2% of all), similar ones and a draw of the others.

CCN(CC)C(=O)c1sc2c(c1C)c(=O)n(-c1ccc(Cl)c(Cl)c1)c(=O)n2Cc1ccccc1C#N	none (no result: MARV entry inh)
CCOCC(=O)Nc1c(C(=O)Nc2ccc3c(c2)OCCO3)oc2ccccc12	MARV entry inh inconclusive, LASV entry inh inconclusive, HCMV antiviral -96
Cn1nnc(NC(=S)NC(=O)c2cc(Cl)ccc2Cl)n1	HCMV antiviral active (no result: MARV entry inh, LASV entry inh)
CC(C)(C)S(=O)(=O)N1C[C@H]2C(=C(CCO)C[C@H]3C(=O)N(c4ccccc4)C(=O)[C@H]32)[C@@H]1CCO	none (no result: FMDV inh, MARV entry inh, LASV entry inh)
N=c1ccn(Cc2c(Cl)cccc2Cl)cc1	MARV entry inh inconclusive, HCMV antiviral -78.3
COc1cc2c(cc1OC)CN(C(=O)c1cccc(S(=O)(=O)N3CCc4ccccc43)c1)CC2	MARV entry inh 4µM, LASV entry inh 4µM, HCMV antiviral inconclusive
Cc1cccc(C)c1NC(=O)c1ccc2c(c1)nnn2C1CCCC1	none (no result: MARV entry inh)
CCCCCCCCCc1ccc(OCCOCCO)cc1	FMDV inh 11.2µM (no result: MARV entry inh, LASV entry inh, HCMV antiviral)
O=C(Nc1ccc(S(=O)(=O)N2CCCCC2)cc1)c1ccc(CN2CCc3ccccc3C2)cc1	FMDV inh inconclusive, MARV entry inh inconclusive, LASV entry inh inconclusive, HCMV antiviral -74
CCc1ccc(CSc2nc(-c3ccccc3OC)nc3c2Cc2c(CO)cnc(C)c2O3)cc1	none (no result: MARV entry inh)
CCCc1[nH]nc2c1C(/C(C)=C/c1ccccc1)C(C#N)=C(N)O2 (stereo unspecified)	MARV entry inh inconclusive, HCMV antiviral -83 (no result: FMDV inh)
Cc1cc(C)c2c(CN(Cc3ccccc3)Cc3ccccc3)cc(=O)oc2c1	LASV entry inh 22µM, HCMV antiviral inconclusive (no result: MARV entry inh)
CCOC(=O)c1cccc(NC(=O)c2cc(S(=O)(=O)N3CCCCCC3)cn2C)c1	none (no result: MARV entry inh)
COc1ccc(C2C(C#N)=C3NC(=O)c4c(sc5c4CCCCC5)N3C3=C2C(=O)CC(C)(C)C3)cc1 (stereo unspecified)	MARV entry inh inconclusive, LASV entry inh 23.1µM
N#Cc1ccc(CSc2nnc(-c3ccncc3)o2)cc1	HCMV antiviral inconclusive
CN1CCN(CC(=O)Nc2nc(-c3ccccc3)cs2)CC1	none
Cc1cc(C)nc(/N=C(\N)Nc2cccc(OCc3ccccc3)c2)n1	FMDV inh 32µM, HCMV antiviral -73 (no result: MARV entry inh, LASV entry inh)
CCN(CC)S(=O)(=O)c1ccc(NC(=O)c2ccccc2N(C)S(C)(=O)=O)cc1	none
COCC(=O)Nc1c(C(=O)Nc2ccc3c(c2)OCCO3)oc2ccccc12	MARV entry inh 11µM, LASV entry inh inconclusive
C=CC[C@]1(C(=O)OC)C=C[C@H](C)[C@@H](c2ccccc2)N1C(=O)C(F)(F)F	none (no result: FMDV inh, LASV entry inh, HCMV antiviral)
CC(=O)n1nc(-c2cccc(C)c2)nc1SCC(=O)Nc1ccccc1	LASV entry inh inconclusive, HCMV antiviral -89
COc1cc(C)ccc1OCc1cc(C(=O)NC2CCOCC2)no1	none (no result: MARV entry inh, LASV entry inh)
COc1ccc2c(c1)cc1n2CCN=C1N	MARV entry inh 10µM (no result: FMDV inh)
Cc1cc(OCC(=O)Nc2ccncc2)ccc1Br	FMDV inh inconclusive, HCMV antiviral -90
O=C(CCc1ccccc1)NC(NC(=S)Nc1ccc(Cl)cc1)C(Cl)(Cl)Cl (stereo unspecified)	MARV entry inh 11µM, LASV entry inh inconclusive
Cc1ccc(OCC(=O)NC(=S)Nc2cccc(NC(=O)c3ccccc3)c2)cc1	MARV entry inh inconclusive
O=[N+]([O-])c1ccc(-c2nc(Cl)c3c(n2)CCCC3)o1	HCMV antiviral -69.0 (no result: MARV entry inh, LASV entry inh)
COc1ccc(Cn2c(O)cc(=O)[nH]c2=O)cc1	HCMV antiviral -88
O=C(Nc1nnc(-c2ccc(F)cc2)o1)c1cccc([N+](=O)[O-])c1	MARV entry inh inconclusive, HCMV antiviral -98
CCNCCC(CCC(C)C)c1ccc2c(c1)OCO2 (stereo unspecified)	MARV entry inh 8.9µM
CN1CCN(CCC(=O)N2c3ccccc3Sc3ccc(C(F)(F)F)cc32)CC1	MARV entry inh inconclusive (no result: FMDV inh)
C=CCCCN1C(=O)NC(c2ccccc2)C(C(=O)OC)=C1C (stereo unspecified)	none (no result: FMDV inh, LASV entry inh, HCMV antiviral)
Cc1cc(C)nc(-n2nc(C)cc2Nc2ccccc2)n1	FMDV inh inconclusive, MARV entry inh inconclusive, HCMV antiviral -66
CCN1CCN(c2cc(C)c3cc(NC(=O)c4cc(Br)ccc4Cl)ccc3n2)CC1	MARV entry inh inconclusive, LASV entry inh inconclusive, HCMV antiviral -72.2
CC12CC(c3ccccc3O1)N(C(=O)c1ccco1)C(=S)N2c1ccccc1 (stereo unspecified)	MARV entry inh 16µM, LASV entry inh inconclusive
COc1cccc(CNC(=O)c2c(OC)cc(=O)n3c2CCN(C(=O)c2ccoc2C)CC3)c1	none (no result: MARV entry inh, LASV entry inh, HCMV antiviral)
Cc1ccc(C(=O)NC(NC(=O)c2ccc(C)cc2)c2cccc([N+](=O)[O-])c2)cc1	HCMV antiviral -60
COC(=O)[C@H](COC(C)(C)C)NC(=O)O[C@@H]1C(=O)c2cc(OC)ccc2O[C@H]1c1ccc(OC)c(Br)c1	none (no result: FMDV inh, LASV entry inh, HCMV antiviral)
CN(C)c1ccc(CNC(=O)c2cnc(N3CCNC3=O)s2)cc1	none (no result: FMDV inh, MARV entry inh, LASV entry inh)
CCN(CC)S(=O)(=O)c1ccc(C(=O)Nc2cc(C)cc(C)c2)cc1	MARV entry inh inconclusive, LASV entry inh inconclusive
CCN(CC)CCC(=O)N1c2ccccc2CCc2ccc(NC(=O)OC(C)C)cc21	none (no result: MARV entry inh, LASV entry inh)
Cc1c(C)c2cc(Cl)c(OCC(=O)Nc3ccccn3)cc2oc1=O	none (no result: MARV entry inh, LASV entry inh)
COC(=O)c1ccccc1NC(=O)C1CCN(S(=O)(=O)c2cc(C)ccc2OC)CC1	MARV entry inh inconclusive, HCMV antiviral inconclusive
Oc1ccc2c3c1O[C@H]1c4[nH]c5ccccc5c4C[C@@]4(O)C(C2)N(CC2CC2)CCC314 (stereo partly specified)	MARV entry inh 16µM, LASV entry inh 18µM (no result: HCMV antiviral)
COc1ccc(NS(=O)(=O)c2cccc(C(=O)NNC(=O)c3ccccc3O)c2)cc1	LASV entry inh inconclusive, HCMV antiviral -94
O=C(Nc1ccc(Br)cc1)c1ccc(F)c(S(=O)(=O)NC2CCCCCC2)c1	LASV entry inh inconclusive, HCMV antiviral -98 (no result: MARV entry inh)
O=c1c2c3nc4ccccc4nc3n(-c3ccc4c(c3)OCCO4)c2ncn1C1CCCC1	FMDV inh inconclusive, MARV entry inh inconclusive, LASV entry inh inconclusive, HCMV antiviral -77
CC1COCC(C)N1C1=C(Cl)C(=O)c2ccccc2C1=O (stereo unspecified)	FMDV inh 40µM, MARV entry inh inconclusive, LASV entry inh inconclusive
Cc1ccccc1OCC(=O)OCc1cc(=O)n2nc(C3CC3)sc2n1	none (no result: MARV entry inh)
COc1ccc(NC(=O)Cn2c(=O)oc3cc(S(=O)(=O)N4CCCCCC4)ccc32)cc1OC	LASV entry inh inconclusive (no result: MARV entry inh)
Cc1ccccc1NC(=O)c1cc2c(C)nc3ccccc3c2o1	FMDV inh inconclusive, HCMV antiviral -83
OC[C@H]1O[C@@H](n2cnc3cc(Cl)c(Cl)cc32)[C@H](O)[C@H]1O	none (no result: MARV entry inh, LASV entry inh, HCMV antiviral)
COc1ccc(CN(C)C[C@@H]2OCCCC[C@H](C)Oc3ccc(NC(=O)Cc4ccccc4)cc3C(=O)N([C@@H](C)CO)C[C@@H]2C)cc1	none (no result: MARV entry inh, LASV entry inh)
COc1ccccc1C(CNC(=O)c1cccc(S(=O)(=O)Nc2ccc(C)cc2)c1)N(C)C (stereo unspecified)	MARV entry inh inconclusive, HCMV antiviral -76
COc1c2ccccc2nn1-c1ccc(-c2cn(Cc3ccccc3)nn2)cc1	none (no result: FMDV inh, MARV entry inh, LASV entry inh)
Cc1cccc(Nc2nc(N)nc(CCl)n2)c1C	MARV entry inh inconclusive, LASV entry inh inconclusive, HCMV antiviral -96
COc1ccc(OC)c(CN2CCN(CCCc3ccccc3)C(CCO)C2)c1 (stereo unspecified)	HCMV antiviral -102 (no result: MARV entry inh, LASV entry inh)
CCn1c(C)cc(C(=O)COC(=O)c2ccccc2[N+](=O)[O-])c1C	FMDV inh 5.6µM, MARV entry inh inconclusive, LASV entry inh 0.32µM (no result: HCMV antiviral)
c1ccc(CNc2nc(-c3cccs3)nc3ccccc23)cc1	FMDV inh inconclusive, HCMV antiviral -73.9

Assay outcomes as filed in PubChem BioAssay.
